Drawing on PubChem BioAssay AID777 (Sanford-Burnham Center for Chemical Genomics, 2007), this text covers inhibition for 28 compounds.

The structures appear in SMILES notation. Screen size: about 96,000 compounds; about 19,000 (20%) were called active. Not all results are given here. Unmarked numbers belong to inactive results.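 The calls were made as follows: active = blocking of liver enzyme CYP2C9 beyond about 50% at 5 µM (limit read from the data); inactive = the rest.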

Chain of Cytochrome P450 2C9 (Homo sapiens) (P11712 whole entry, looked up): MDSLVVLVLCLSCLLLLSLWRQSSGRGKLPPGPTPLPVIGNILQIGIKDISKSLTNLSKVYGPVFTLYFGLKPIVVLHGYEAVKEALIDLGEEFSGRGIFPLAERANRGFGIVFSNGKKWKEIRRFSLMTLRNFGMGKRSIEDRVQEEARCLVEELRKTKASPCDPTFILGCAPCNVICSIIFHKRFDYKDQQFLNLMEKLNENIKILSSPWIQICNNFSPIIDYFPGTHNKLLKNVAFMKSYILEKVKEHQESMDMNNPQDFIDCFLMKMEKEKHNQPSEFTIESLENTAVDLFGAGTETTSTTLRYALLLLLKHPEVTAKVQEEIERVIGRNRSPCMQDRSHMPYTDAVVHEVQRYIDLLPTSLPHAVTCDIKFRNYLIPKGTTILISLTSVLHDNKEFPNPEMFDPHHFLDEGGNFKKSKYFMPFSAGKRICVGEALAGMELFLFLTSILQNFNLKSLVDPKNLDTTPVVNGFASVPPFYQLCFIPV

This assay addresses Cytochrome P450 2C9 (Homo sapiens) (UniProt P11712). As to the kind of experiment: blockers of cytochrome P450 2C9 activity – biochemical, luminescence, ADME assay, primary screen (AID 777). The conditions noted are these: CYP2C9 Supersomes, luciferin-H conversion, at 5 µM, active compounds read high.
`CCOC(=O)N1CCN(CC(=O)Nc2cc(C)nn2-c2nc3ccccc3s2)CC1`: the inhibition is 25.8%.
Then `CCCCN(C)C(=O)c1ccc2c(c1)N(CC)C(=O)c1ccccc1S2(=O)=O`, with 72.4% (active); and `COc1ccc(-c2nnc(SCC(=O)c3ccco3)n2-c2ccccc2)cc1`, with -14.6%; and `Cc1occc1C(=O)Nc1nnc(-c2ccncc2)s1`, with 90.1% (active).
Then `Cn1c(=O)oc2cc(S(=O)(=O)N3CCC(C(=O)Nc4ccc(OC(F)(F)F)cc4)CC3)ccc21`, with -62.7%.
`CCCc1nc(N)nc2c1C(=O)CC(C)(C)C2`: the inhibition is -35.3%.
With `Fc1ccc(N2CCN(Cc3cnc(Oc4ccc(Br)cc4)s3)CC2)cc1`, the inhibition was 19.7%.
Turning to `CCN(CC)c1nc(-c2ccccc2)cc(C(F)(F)F)c1C#N`, the inhibition is 89.5% (active).
For the compound `CSCC[C@H](NC(=O)NCCc1ccc(F)cc1)C(=O)O`, the inhibition was 14.5%.
For `O=C(c1cccnc1NCc1ccccc1)N1CCOCC1`, the inhibition is 4%.
Regarding `Cc1cc2ncn(CCCCOc3ccccc3)c2cc1C`, the inhibition was 27.5%.
As for `CC(NC(=O)C1CCC(CNc2c(N3CCOCC3)c(=O)c2=O)CC1)c1ccccc1` (stereo not drawn), the inhibition is -6.7%.
Then `CCCOc1ccccc1C1CC(=O)Nc2cc3c(cc21)OCO3` (stereo not drawn), with 94.4% (active); and `Cc1nn(-c2ccccc2)c(Cl)c1C(=O)Nc1ccccc1`, with -47%.
On to `O=C(Cc1nn[nH]n1)NCCC1=CCCCC1`, for which the inhibition was -1.8%.
For `Cc1ccc(S(=O)(=O)N(C)CC(=O)NC2CCCC2)cc1`, the inhibition is -30.3%.
With `Cc1ccc(C(=O)NCCNS(=O)(=O)c2ccccc2)cc1`, the inhibition is 60% (active).
On to `O=C(c1ccco1)N1CCN(C(=O)c2ccc(COc3ccc(F)cc3)o2)CC1`, for which the inhibition was 33.7%.
Then `O=C(/C=C/c1ccco1)Nc1cccc(-c2nc3ccccc3[nH]2)c1`, with 81.3% (active); and `COc1ccc(-c2[nH]nc3c2C(c2ccncc2)C(C#N)=C(N)O3)cc1` (stereo not drawn), with -13%.
Then `CCOc1cc(NC(=O)c2ccco2)c(OCC)cc1NC(=O)COc1ccccc1`, with 11.6%; and `Cc1ccc(-n2c(=O)c(C#N)cc3c(=O)n4ccccc4nc32)cc1C`, with -2.8%.
With `COC(=O)c1ccccc1NC(=O)CN(Cc1ccccc1)S(C)(=O)=O`, the inhibition is 27.6%.
Regarding `Cn1c(SCC(=O)c2cccs2)nnc1-c1ccco1`, the inhibition is -12.6%.
`Cc1cc(C)c2[nH]c(=O)c(C(c3nnnn3Cc3ccc4c(c3)OCO4)N3CCCC3)cc2c1` (stereo not drawn): the inhibition was 86.7% (active).
For the compound `CCC(CC)C(=O)N1CC(=O)Nc2ccc(Br)cc2C1c1ccccc1` (stereo not drawn), the inhibition was 49.6%.
Regarding `CN(C)c1ccc(NC(=S)N(CCc2ccccc2)C2CC(=O)N(c3c(Cl)cccc3Cl)C2=O)cc1` (stereo not drawn), the inhibition was 17%.
For the compound `Cc1cc(Cl)ccc1N1C(=O)CC(SCCC(=O)O)C1=O` (stereo not drawn), the inhibition is 35.2%.
